Measurements published in PubChem BioAssay AID2716 (Broad Institute, 2010).
About 3,300 (1%) of roughly 320,000 compounds were called active. Only a selection was taken, and actives are over-represented in it overall. A number with no mark means an inactive call.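 Rule for the calls: active = every valid replicate shows activation above 250% relative to neutral control wells; inactive = the rest, any valid replicate at or below 250%.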

Assay: restored growth of temperature-sensitive Mot1-301 yeast – S. cerevisiae, ATP luminescence, 38.5C, SUMOylation pathway inhibitor project, primary screen (AID 2716);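 note: OY570 slx delta 5 strain wells were the positive control but not used for scaling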
Settings: S. cerevisiae Mot1-301 growth rescue, at 18.8 µM, hits give high values, percent above DMSO median, 100 means doubled

SMILES	growth rescue
O=C(CN1C(=O)NC2(CCCC2)C1=O)Nc1ccc(F)c(F)c1F	-3.83%
Cc1ccc(-c2cc(C(=O)N/N=C/C=C/c3ccccc3)n[nH]2)o1	-7.96%
COc1cccc(NC(=O)CC2C(=O)NCCN2C(=S)Nc2ccc(F)cc2)c1 (stereo not given)	3.83%
CCOC(=O)COc1ccc([N+](=O)[O-])cc1	319%
CCC(=O)Nc1ccc(C(=O)CSc2nnc(CNc3ccc(Cl)cc3)o2)cc1OC	-12.4%
O=C(Nc1nn(Cc2ccccc2F)cc1Br)c1cccs1	13%
O=C(COC(=O)c1ccc(N2CCCC2=O)cc1)c1ccc(OC(F)F)cc1	-26.3%
CCCCn1c(-c2cccc(C)c2)nc2cc3[nH]c(=O)c(C(C)C)nc3cc21	-29.3%
CCCCC(=O)N/N=C(\C)CC(=O)Nc1cc(Cl)ccc1OC	1520% (active)
CCCCNC(=O)CSc1nc2n[nH]c(C)c2c(=N)n1-c1cccc(Cl)c1C	-7.38%
Cc1cc(=O)n2nc(N3CCCC(C(=O)NCc4ccc(Cl)cc4)C3)sc2n1 (stereo not given)	7.79%
CCOc1ccc(Cn2c(SCCCCC#N)nc3c2c(=O)n(C)c(=O)n3C)cc1OCC	395% (active)
Cc1ccc(CN2CCCOCCS2(=O)=O)cc1	-17.5%
CCOC(=O)c1c(C)nn(-c2ncccc2NC(=O)CCC(=O)O)c1C	-17.7%
CN(/C(=N/S(=O)(=O)c1cccs1)c1ccccc1)c1ccc(O)cc1	313%
CCC(C)(C)NC(=O)C(c1cccc(OC)c1OC)N(CC(C)C)C(=O)CCC(=O)Nc1cc(C)on1 (stereo not given)	13.1%
CCCc1cc(=S)n2c([nH]c3ccccc32)c1C#N	490% (active)
COc1ccc(OCCC(=O)c2ccc(OC)cc2)cc1	614% (active)
COc1cc(OC)cc(C(=O)NCCCn2ccnc2)c1	0.871%
O=C(/C=C/c1ccco1)NC(=S)N1CCCCC1	-4.55%
Cc1nc(SCC(=O)NC2CCCC2)[nH]c(=O)c1C	4.8%
COc1ccc(CCNC(=O)COC(=O)C2CC2C)cc1 (stereo not given)	4.29%
COc1ccccc1N1CCN(/N=C/c2ccc(O)cc2O)CC1	115%
Cc1ccc(-c2cc(C(F)(F)F)n3ncc(C(=O)N4CCCCC4c4cccnc4)c3n2)cc1 (stereo not given)	-2.2%
Cc1cccc(C)c1NC(=O)N1CC(C)OC(C)C1 (stereo not given)	-5.77%
